Most compounds without a hit are left out; they make up all but 2.5% or so of the library.
ULK1 inh: ULK1 kinase inhibitors, primary screen, biochemical, AlphaScreen; Serine/threonine-protein kinase ULK1 (Homo sapiens), O75385; AlphaScreen Atg13 phosphorylation by ULK1, luminescence; inhibition, % at 5.96 µM; hit rate 1.9% among 30,000; in the data active = inhibition above about 43%
Target sequence (O75385 whole entry, looked up): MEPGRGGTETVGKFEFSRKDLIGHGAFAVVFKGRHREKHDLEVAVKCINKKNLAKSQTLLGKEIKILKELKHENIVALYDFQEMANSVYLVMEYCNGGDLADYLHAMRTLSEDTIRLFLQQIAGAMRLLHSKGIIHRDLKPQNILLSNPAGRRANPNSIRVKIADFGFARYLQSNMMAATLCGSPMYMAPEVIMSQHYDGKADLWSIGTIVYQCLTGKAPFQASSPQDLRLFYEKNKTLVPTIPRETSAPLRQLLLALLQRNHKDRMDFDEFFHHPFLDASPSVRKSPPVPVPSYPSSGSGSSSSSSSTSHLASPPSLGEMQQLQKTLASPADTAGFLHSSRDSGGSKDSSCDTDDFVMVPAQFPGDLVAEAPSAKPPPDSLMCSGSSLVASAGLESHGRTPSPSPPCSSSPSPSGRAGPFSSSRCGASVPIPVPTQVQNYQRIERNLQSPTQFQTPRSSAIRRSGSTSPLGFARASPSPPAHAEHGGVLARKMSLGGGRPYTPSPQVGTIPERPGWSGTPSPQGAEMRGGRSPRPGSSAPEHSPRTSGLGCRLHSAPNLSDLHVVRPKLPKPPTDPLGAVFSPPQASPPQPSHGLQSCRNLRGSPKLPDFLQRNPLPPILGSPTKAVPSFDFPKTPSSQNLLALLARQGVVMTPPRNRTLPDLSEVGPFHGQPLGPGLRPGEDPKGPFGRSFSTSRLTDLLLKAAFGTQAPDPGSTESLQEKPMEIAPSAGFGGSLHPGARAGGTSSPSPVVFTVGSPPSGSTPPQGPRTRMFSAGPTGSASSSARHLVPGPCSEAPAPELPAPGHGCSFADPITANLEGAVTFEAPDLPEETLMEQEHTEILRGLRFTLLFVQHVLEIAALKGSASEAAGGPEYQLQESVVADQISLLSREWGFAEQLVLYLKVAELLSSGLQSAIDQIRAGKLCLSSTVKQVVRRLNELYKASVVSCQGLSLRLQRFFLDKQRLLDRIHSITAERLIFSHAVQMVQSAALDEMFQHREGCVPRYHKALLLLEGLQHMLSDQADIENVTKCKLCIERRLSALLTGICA
ASK1 inh: ASK1 kinase inhibitors, primary screen, biochemical, AlphaScreen; inhibition, % at 7.44 µM; AID 1159602, 2016; hit rate 0.99% among 22,000; AlphaScreen MKK6 phosphorylation by ASK1, luminescence; Mitogen-activated protein kinase kinase kinase 5 (Homo sapiens), Q99683; in the data active = inhibition above about 35%
Large screens that a line does not name were inactive.

CCN1CCN(c2c(N)cccc2Cl)CC1	none
C[C@H](N)[C@H](O)c1ccccc1	none (no result: ASK1 inh)
CN(C)[C@@H]1C(=O)C(C(N)=O)=C(O)[C@@]2(O)C(=O)C3=C(O)c4c(O)cccc4[C@@](C)(O)[C@H]3C[C@@H]12	none (no result: ASK1 inh)
CN(C)C1C(=O)C(C(N)=O)=C(O)C2(O)C(=O)C3=C(O)c4c(O)cccc4C(C)(O)C3CC12 (stereo not given)	ULK1 inh 72 (no result: ASK1 inh)
C[C@H](N)[C@H](O)c1ccc(O)c(O)c1	ULK1 inh 71 (no result: ASK1 inh)
CC(CO)NC(=O)C1C=C2c3cccc4[nH]cc(c34)C[C@H]2N(C)C1 (stereo not given in full)	none (no result: ASK1 inh)
CCC(=O)OC(Cc1ccccc1)(c1ccccc1)[C@H](C)CN(C)C (stereo not given in full)	ULK1 inh 95 (no result: ASK1 inh)
CCN(CC)C(=O)N[C@H]1C=C2c3cccc4[nH]cc(c34)C[C@H]2N(C)C1	ULK1 inh 62 (no result: ASK1 inh)
CN(C)[C@@H]1C(=O)C(C(N)=O)=C(O)[C@@]2(O)C(=O)C3=C(O)c4c(O)ccc(Cl)c4[C@@](C)(O)C3C[C@@H]12 (stereo not given in full)	ULK1 inh 49 (no result: ASK1 inh)
CCSc1nc(NC(C)C)c2cnn(CCN)c2n1	none (no result: ASK1 inh)
CC(CC(C(N)=O)(c1ccccc1)c1ccccc1)N(C)C (stereo not given)	none (no result: ASK1 inh)
CC[C@]1(O)CC[C@H]2[C@@H]3CCC4=CCCC[C@@H]4[C@H]3CCC21C (stereo not given in full)	none (no result: ASK1 inh)
O=C(Cc1ccccc1)Nc1cnn(-c2cccc(C(=O)NC3CN4CCC3CC4)c2)c1 (stereo not given)	none
CC12CCC(=O)C[C@@H]1CC[C@@H]1[C@@H]2CCC2(C)[C@H]1CC[C@]2(C)O (stereo not given in full)	none (no result: ASK1 inh)
CCCCCn1c(=O)c(C(=O)Nc2ccc(N)cc2)c(O)c2ccccc21	none (no result: ASK1 inh)

Assay outcomes deposited in PubChem by The Scripps Research Institute Molecular Screening Center.
